Screening data (PubChem)
NOMO-1 viab – STK33 inhibitor candidate reducing NOMO-1 cell viability | inhibition, % (no concentration beside the values) | NOMO-1 AML viability, CellTiter-Glo luminescence, 72 h | 37,000 tested, 7.5% active; in the data active means inhibition above about 80%; inconclusive means no clear call, values can overlap the other calls
Hedgehog inh – blocks Sonic Hedgehog signaling; Shh-LIGHT2 Gli-luciferase reporter, 30 h; inhibition, % (test concentration not listed); 22,000 tested, 2.1% active;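 active means mean inhibition across valid replicates above about 65%, limit read from the data; inconclusive means mean under the limit, yet half or more replicates past it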;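 further: pathway switched on by Shh-conditioned medium diluted 1 in 25 in low serum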
MITF inh – MITF inhibition | TRPM1 promoter luciferase, luminescence, 24 h | inhibition, % (no concentration beside the values) | 37,000 tested, 0.28% active | AID 2240; in the data active means inhibition above about 85%; inconclusive means no clear call, values can overlap the other calls; inactive means below about 68%;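 further: human melanocyte line stably carrying TRPM1 promoter luciferase reporter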
* hit, by the source's call; ? = inconclusive; . = not tested or not shown. In the library only some 8.1% were active in any assay of this set; here they are far more common.

SMILES | NOMO-1 viab | Hedgehog inh | MITF inh
Cc1cc2nc(SCc3ccccc3C#N)[nH]c2cc1C | 13 | . | -152
CC(=O)c1cccc(NC(=O)Cc2ccccc2[N+](=O)[O-])c1 | 24 | . | 16
COc1ccc(S(=O)(=O)Nc2ccc3c(c2)CC(=O)N([C@H](C)CO)C[C@H](C)[C@H](CN(C)Cc2ccc(Oc4ccccc4)cc2)O3)cc1 | 106* | -34 | 0
O=C(Nc1ccc(F)cc1F)c1cccnc1Sc1cccs1 | 13 | . | -24
FC(F)(F)c1ccccc1N=C1CCCc2ccccc21 | 13 | -16 | 13
COC(=O)c1c(NC(=O)C2CC(=O)NN2Cc2ccccc2)sc2c1CCC2 (centres undefined) | 44 | . | 17
CC1(C)CC(=O)c2c([nH]c(-c3ccccc3)c2-c2ccccc2)C1 | 92* | -28 | 3
C[C@@H]1CN([C@@H](C)CO)C(=O)c2cc(NC(=O)Nc3ccccc3)ccc2O[C@@H]1CN(C)Cc1ccc(Cl)c(Cl)c1 | 112* | 39 | 34
C[C@H]1CN([C@@H](C)CO)C(=O)c2cccc(NC(=O)c3ccc(-c4nccs4)cc3)c2O[C@H]1CN(C)C(=O)Nc1ccccc1 | 20 | -9 | -9
C[C@@H]1CN([C@H](C)CO)C(=O)Cc2cc(N(C)C)ccc2O[C@H]1CN(C)Cc1ccncc1 | -4 | -26 | -9
COc1cc([C@@H]2c3cc4c(cc3[C@H](O)[C@H]3COC(=O)[C@@H]23)OCO4)cc(OC)c1OC | 108* | 75* | 37
C[C@@H]1CN([C@H](C)CO)C(=O)Cc2cc(NC(=O)Nc3cccc4ccccc34)ccc2O[C@@H]1CN(C)CC1CCCCC1 | 87* | -3 | 16
CC(=O)OC[C@H]1O[C@@H](Oc2cc(OC(C)=O)c3c(=O)cc(-c4ccc(OC(C)=O)cc4)oc3c2)[C@H](OC(C)=O)[C@@H](OC(C)=O)[C@@H]1OC(C)=O | 63 | 65* | -18
Nc1nc(N(Cc2ccccc2)Cc2ccccc2)nc(C(F)(F)F)n1 | 120* | ? | 20
Cc1c(C#N)c2ccccc2n1CC(=O)NCCc1c[nH]c2ccccc12 | 18 | . | 29
COc1ccc(NC(=O)N(C)C[C@H]2Oc3c(NS(=O)(=O)c4ccccc4)cccc3C(=O)N([C@@H](C)CO)C[C@H]2C)cc1 | 33 | 7 | -3
O=c1[nH]c(=S)[nH]c(O)c1C=Nc1cccc(O)c1 | 11 | -8 | -4
C[C@@H]1CN([C@@H](C)CO)C(=O)c2cccc(NC(=O)Nc3ccc(C(F)(F)F)cc3)c2O[C@@H]1CN(C)CC1CCCCC1 | 95* | 31 | -1
CCOc1ccc(NC(=O)CSc2ncccn2)cc1 | 1 | . | -98
C[C@@H]1CN([C@H](C)CO)C(=O)Cc2cc(NC(=O)Cc3ccccc3)ccc2O[C@@H]1CN(C)C(=O)Nc1cccc2ccccc12 | 10 | -18 | 12
C=CC(C)(CC/C=C(\C)C(=O)O)O[C@@H]1O[C@H](C)[C@@H](O)[C@H](O)[C@H]1O (some centres undefined) | . | 14 | .
C[C@@H]1CN([C@@H](C)CO)C(=O)c2cccc(NC(=O)Nc3ccc(C(F)(F)F)cc3)c2O[C@@H]1CN(C)Cc1ccc(C(F)(F)F)cc1 | ? | 44 | 8
O=[N+]([O-])c1ccc(O)c(C(c2c[nH]c3ccccc23)c2c[nH]c3ccccc23)c1 | 16 | . | 47
COc1cccc(OCC(=O)Nc2ccc(Sc3ccc([N+](=O)[O-])cc3)cc2)c1 | 25 | . | 26
OC(Cn1nnc2ccccc21)Cn1c2ccc(Cl)cc2c2cc(Cl)ccc21 (centres undefined) | 43 | . | -7
SMILES | NOMO-1 viab | Hedgehog inh | MITF inh
CC12CCC(CC(=O)c3ccccc3)(CC1)CC2 | 43 | . | -37
Cc1ccc(S(=O)(=O)N2CCC(C#N)C(=O)c3ccccc32)cc1 (centres undefined) | 9 | 28 | -1
O=C(NCCCN1CCCC1=O)Nc1ccc(Br)cc1 | -11 | . | -57
CC(=O)Nc1ccc(NC(=O)CN(c2cccc(C(F)(F)F)c2)S(C)(=O)=O)cc1 | 45 | . | 4
C[C@@H]1CN([C@H](C)CO)C(=O)Cc2cc(NC(=O)CCCCCC(=O)Nc3ccccc3N)ccc2O[C@H]1CN(C)CC1CC1 | 51 | . | -38
C[C@@H]1CN([C@@H](C)CO)C(=O)Cc2cc(NC(=O)Nc3ccc(F)cc3)ccc2O[C@@H]1CN(C)Cc1ccc(Cl)c(Cl)c1 | 103* | -13 | 29
